Values joined by “and” are separate entries in the source; they are usually repeats but may differ in a detail not shown here. Equal entries are not always repeated. Out of some 5,500 compounds screened, about 2,000 (36%) were called active. Roughly 18% stayed inconclusive and do not appear here. Rule as the data show it: active = normalized growth mostly below about 0.91 (no sharp cut-off); inconclusive = no clear call, values can overlap the other calls; inactive = mostly above about 0.92. The list shows a part of the results.
Test: chemical genetic growth profiling, strain panel (AID 1159580);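 also: tested at 20 µM; growth read once vehicle control cultures reached saturation at 30 °C; 1 = growth at the plate median or of vehicle wells; lower values mean less growth of the strain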
Conditions: S. cerevisiae deletion strains, growth OD

Measured: normalized growth

C[C@]12C=CC(=O)C=C1CCC1C2CC[C@]2(C)C(=O)CCC12 (stereo partly drawn)
inactive: locus YAL021C, strain ccr4, stronger effect = lower value 0.97 | locus YAL026C, strain drs2, stronger effect = lower value 0.983 | locus YAL030W, strain snc1, stronger effect = lower value 0.976 | locus YBL061C, strain skt5, stronger effect = lower value 0.971 | locus YBR009C, strain hhf1, stronger effect = lower value 0.966 | locus YBR021W, strain FUR4, stronger effect = lower value 0.986 | locus YBR023C, strain chs3, stronger effect = lower value 0.979 | locus YBR171W, strain sec66, stronger effect = lower value 0.987 | locus YBR229C, strain ROT2, stronger effect = lower value 0.992 | locus YBR231C, strain swc5, stronger effect = lower value 0.982 | locus YBR279W, strain paf1, stronger effect = lower value 0.982 | locus YCL011C, strain gbp2, stronger effect = lower value 0.988 | locus YCL016C, strain dcc1, stronger effect = lower value 0.976 | locus YCL029C, strain bik1, stronger effect = lower value 0.992 | locus YCL061C, strain MRC1, stronger effect = lower value 0.972 | locus YCL069W, strain vba3, stronger effect = lower value 0.981 | locus YCR088W, strain abp1, stronger effect = lower value 0.98 | locus YDL005C, strain med2, stronger effect = lower value 0.977 | locus YDL035C, strain GPR1, stronger effect = lower value 1.03 | locus YDL040C, strain nat1, stronger effect = lower value 0.985 | locus YDL074C, strain BRE1, stronger effect = lower value 1.01 | locus YDL101C, strain DUN1, stronger effect = lower value 1.01 | locus YDL134C, strain PPH21, stronger effect = lower value 1.01 | locus YDL185W, strain tfp1, stronger effect = lower value 1 | locus YDL192W, strain arf1, stronger effect = lower value 0.981 | locus YDR001C, strain nth1, stronger effect = lower value 0.984 | locus YDR069C, strain doa4, stronger effect = lower value 0.978 | locus YDR101C, strain arx1, stronger effect = lower value 0.981 | locus YDR137W, strain rgp1, stronger effect = lower value 1.04 | locus YDR150W, strain NUM1, stronger effect = lower value 1.01 | locus YDR159W, strain sac3, stronger effect = lower value 0.928 | locus YDR162C, strain NBP2, stronger effect = lower value 1.03 | locus YDR195W, strain ref2 0.935 | locus YDR297W, strain sur2, stronger effect = lower value 0.972 | locus YDR318W, strain mcm21, stronger effect = lower value 0.992 | locus YDR334W, strain swr1, stronger effect = lower value 0.976 | locus YDR335W, strain msn5, stronger effect = lower value 0.988 | locus YDR388W, stronger effect = lower value 0.981 | locus YDR392W, strain spt3, stronger effect = lower value 0.877 | locus YDR502C, strain sam2, stronger effect = lower value 0.976 | locus YEL003W, strain gim4, stronger effect = lower value 0.988 | locus YEL037C, strain rad23, stronger effect = lower value 0.989 | locus YEL061C, strain CIN8 (second series), stronger effect = lower value 0.988 | locus YEL061C, strain CIN8, stronger effect = lower value 0.995 | locus YER015W, strain faa2, stronger effect = lower value 0.981 | locus YER016W, strain bim1, stronger effect = lower value 0.981 | locus YER110C, stronger effect = lower value 0.984 | locus YER111C, strain swi4, stronger effect = lower value 0.986 | locus YER155C, strain BEM2 (second series), stronger effect = lower value 0.949 | locus YER155C, strain BEM2, stronger effect = lower value 0.979 | locus YER167W, strain BCK2, stronger effect = lower value 0.986 | locus YFR010W, strain ubp6, stronger effect = lower value 0.988 | locus YGL078C, strain dbp3, stronger effect = lower value 0.986 | locus YGL086W, strain mad1, stronger effect = lower value 0.983 | locus YGL167C, strain pmr1, stronger effect = lower value 0.976 | locus YGL173C, strain kem1, stronger effect = lower value 0.98 | locus YGL227W, strain vid30, stronger effect = lower value 0.984 | locus YGL240W, strain doc1, stronger effect = lower value 0.926 | locus YGL248W, strain PDE1, stronger effect = lower value 0.995 | locus YGL253W, strain hxk2, stronger effect = lower value 0.987 | locus YGR078C, strain PAC10, stronger effect = lower value 1.02 | locus YGR135W, strain pre9, stronger effect = lower value 0.996 | locus YGR229C, strain SMI1, stronger effect = lower value 1.07 | locus YGR252W, strain gcn5, stronger effect = lower value 0.988 | locus YHR013C, strain ard1, stronger effect = lower value 0.951 | locus YHR027C, strain rpn1, stronger effect = lower value 0.99 | locus YHR030C, strain SLT2, stronger effect = lower value 1.01 and 0.976 | locus YHR079C, strain IRE1 (second series), stronger effect = lower value 0.987 | locus YHR079C, strain IRE1, stronger effect = lower value 0.978 | locus YHR094C, strain hxt1, stronger effect = lower value 0.981 | locus YHR129C, strain ARP1, stronger effect = lower value 1 | locus YHR142W, strain chs7, stronger effect = lower value 0.995 | locus YHR200W, strain rpn10, stronger effect = lower value 0.976 | locus YIL066C, strain RNR3, stronger effect = lower value 1.01 | locus YIL073C, strain SPO22, stronger effect = lower value 1.04 | locus YIL125W, strain kgd1, stronger effect = lower value 0.975 | locus YIR030C, strain dcg1, stronger effect = lower value 0.992 | locus YJL092W, strain hpr5, stronger effect = lower value 0.985 | locus YJL095W, strain BCK1 (second series), stronger effect = lower value 0.98 | locus YJL095W, strain BCK1, stronger effect = lower value 1 and 0.98 | locus YJL115W, strain asf1, stronger effect = lower value 0.977 | locus YJL129C, strain trk1, stronger effect = lower value 0.985 | locus YJL134W, strain LCB3, stronger effect = lower value 1.01 | locus YJL154C, strain vps35, stronger effect = lower value 0.998 | locus YJL164C, strain tpk1, stronger effect = lower value 0.976 | locus YJL166W, strain qcr8, stronger effect = lower value 0.957 | locus YJL168C, strain set2, stronger effect = lower value 0.978 | locus YJL187C, strain SWE1 (second series), stronger effect = lower value 1.02 | locus YJL187C, strain SWE1, stronger effect = lower value 0.979 | locus YJR043C, strain POL32, stronger effect = lower value 1.03 | locus YJR066W, strain TOR1, stronger effect = lower value 0.937 | locus YKL009W, strain mrt4, stronger effect = lower value 1 | locus YKL068W, stronger effect = lower value 1 | locus YKL085W, strain MDH1 (second series), stronger effect = lower value 0.993 | locus YKL085W, strain MDH1, stronger effect = lower value 0.993 | locus YKL160W, strain elf1, stronger effect = lower value 0.985 | locus YKR001C, strain vps1, stronger effect = lower value 0.986 | locus YKR026C, strain gcn3, stronger effect = lower value 0.962 | locus YKR091W, strain srl3, stronger effect = lower value 0.976 | locus YLL001W, strain dnm1, stronger effect = lower value 0.969 | locus YLL026W, stronger effect = lower value 0.981 | locus YLL041C, strain sdh2, stronger effect = lower value 0.981 | locus YLR027C, strain aat2, stronger effect = lower value 0.984 | locus YLR039C, strain RIC1, stronger effect = lower value 1.27 | locus YLR058C, strain SHM2, stronger effect = lower value 0.993 | locus YLR102C, strain apc9, stronger effect = lower value 0.997 | locus YLR113W, strain HOG1, stronger effect = lower value 0.966 | locus YLR221C, strain rsa3, stronger effect = lower value 0.977 | locus YLR258W, strain gsy2, stronger effect = lower value 0.973 | locus YLR262C, strain YPT6 (second series), stronger effect = lower value 1.05 | locus YLR262C, strain YPT6, stronger effect = lower value 1.23 | locus YLR268W, strain sec22, stronger effect = lower value 0.997 | locus YLR320W, strain mms22, stronger effect = lower value 0.946 | locus YLR330W, strain CHS5, stronger effect = lower value 1 | locus YLR342W, strain FKS1 (second series), stronger effect = lower value 0.958 | locus YLR342W, strain FKS1, stronger effect = lower value 0.976 | locus YLR357W, strain rsc2, stronger effect = lower value 1.01 | locus YLR370C, strain arc18, stronger effect = lower value 0.977 | locus YLR371W, strain rom2, stronger effect = lower value 0.993 | locus YLR384C, strain iki3, stronger effect = lower value 0.983 | locus YLR418C, strain cdc73, stronger effect = lower value 0.968 | locus YML016C, strain PPZ1, stronger effect = lower value 0.994 | locus YML032C, strain rad52, stronger effect = lower value 0.996 | locus YML120C, strain ndi1, stronger effect = lower value 0.983 | locus YML124C, strain tub3, stronger effect = lower value 0.982 | locus YMR058W, strain fet3, stronger effect = lower value 0.979 | locus YMR078C, strain ctf18, stronger effect = lower value 0.974 | locus YMR125W, strain sto1, stronger effect = lower value 0.997 | locus YMR129W, stronger effect = lower value 0.991 | locus YMR205C, strain PFK2, stronger effect = lower value 0.963 | locus YMR223W, strain ubp8, stronger effect = lower value 0.98 | locus YMR231W, strain pep5, stronger effect = lower value 0.986 | locus YMR263W, strain SAP30, stronger effect = lower value 0.99 | locus YMR307W, strain GAS1, stronger effect = lower value 1.16 | locus YNL067W, strain RPL9B, stronger effect = lower value 1.02 | locus YNL071W, strain lat1, stronger effect = lower value 0.977 | locus YNL128W, strain TEP1, stronger effect = lower value 1.02 | locus YNL153C, strain GIM3, stronger effect = lower value 1.01 | locus YNL183C, strain NPR1, stronger effect = lower value 0.897 | locus YNL209W, strain ssb2, stronger effect = lower value 0.985 | locus YNL233W, strain BNI4, stronger effect = lower value 0.994 | locus YNL248C, strain rpa49, stronger effect = lower value 0.991 | locus YNL250W, strain rad50, stronger effect = lower value 0.99 | locus YNL271C, strain bni1, stronger effect = lower value 0.989 | locus YNL298W, strain CLA4, stronger effect = lower value 0.981 | locus YNL307C, strain MCK1, stronger effect = lower value 0.982 | locus YNL322C, strain KRE1 (second series), stronger effect = lower value 0.978 | locus YNR049C, strain mso1, stronger effect = lower value 0.983 | locus YNR052C, strain pop2, stronger effect = lower value 0.989 | locus YOL006C, strain TOP1, stronger effect = lower value 0.98 | locus YOL012C, strain htz1 1.46 | locus YOL147C, strain pex11, stronger effect = lower value 0.997 | locus YOR001W, strain rrp6, stronger effect = lower value 0.98 | locus YOR061W, strain CKA2, stronger effect = lower value 0.996 | locus YOR069W, strain VPS5, stronger effect = lower value 0.998 | locus YOR070C, strain gyp1, stronger effect = lower value 0.989 | locus YOR080W, strain dia2, stronger effect = lower value 0.972 | locus YOR083W, strain WHI5, stronger effect = lower value 0.983 | locus YOR106W, strain vam3, stronger effect = lower value 0.982 | locus YOR136W, strain idh2, stronger effect = lower value 0.987 | locus YOR144C, strain elg1, stronger effect = lower value 0.977 | locus YOR184W, strain ser1, stronger effect = lower value 0.985 | locus YOR231W, strain MKK1, stronger effect = lower value 0.98 | locus YOR265W, strain rbl2, stronger effect = lower value 0.983 | locus YOR270C, strain vph1, stronger effect = lower value 0.941 | locus YOR290C, strain snf2, stronger effect = lower value 0.943 | locus YOR316C, strain cot1, stronger effect = lower value 0.984 | locus YPL051W, strain arl3, stronger effect = lower value 0.998 | locus YPL055C, strain LGE1, stronger effect = lower value 1.02 | locus YPL078C, strain atp4, stronger effect = lower value 0.989 | locus YPL106C, strain sse1, stronger effect = lower value 0.958 | locus YPL240C, strain hsp82, stronger effect = lower value 0.965 | locus YPL256C, strain CLN2, stronger effect = lower value 0.98 | locus YPR119W, strain clb2, stronger effect = lower value 0.975 | locus YPR141C, strain kar3, stronger effect = lower value 0.982 | locus YPR163C, strain tif3, stronger effect = lower value 0.992 | locus YPR167C, strain met16, stronger effect = lower value 0.981 | strain wtn01, stronger effect = lower value 0.99

Reference: PubChem BioAssay AID1159580 (chemical genetic matrix, 2015)
